# Laboratory results reported in PubChem BioAssay AID2061313 (National Center for Advancing Translational Sciences (NCATS), 2025).
# Records with an inconclusive call do not appear. The source made the active and inactive calls. The call rests on the fitted dose curve; in most records, active means well fitted curve in the direction sought with a large enough effect; inconclusive means small, poorly fitted or top-dose-only effect, or another doubt; inactive means no such curve, though single readings can be large or run the other way.
# Target: Aldehyde dehydrogenase 1A1 (Homo sapiens) (UniProt P00352)
# Experiment: qHTS for Inhibitors of the Aldehyde Dehydrogenase Family (ALDH1A1) Validation screens
# Conditions: fluorescence; Potency: ALDH1A1 inhibition validation qHTS; series mostly up to 39.8 µM
row,SMILES,Potency
1,CC(C)(C)c1ccc(S(=O)(=O)/C=C/C#N)cc1,89.1 nM (active)
2,CC(C)N(CCC(=O)c1ccc2ccccc2c1)Cc1ccccc1,70.8 nM (active)
3,O=c1c(-c2ccc(O)cc2)coc2cc(O[C@@H]3O[C@H](CO)[C@H](O)[C@H](O)[C@H]3O)ccc12,inactive
